# Reference: the supplement of paper PMC9262897, “Low-cost anti-mycobacterial drug discovery using engineered E. coli” (Nature Communications, 2022)
# Where a name gives a salt, the structure may show the parent alone. ± gives the standard deviation of the averaged measurements.
# What was measured:
# Experiment in all cases: growth (OD600 after 10 h); higher = more growth (less inhibition)
# [1] = test system: E. coli TESEC Alr+ wild-type control; details: compound 0.1 mM; raw OD600 reference: median of DMSO wells 0.241, cell-free background 0.041
# Description: (§1)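 TESEC Mtb Alr E. coli, or the Alr+ wild-type control, in 384-well plates with Prestwick library compounds at 0.1 mM and 1% DMSO, across arabinose induction levels of 1E3 to 1E7 nM. Growth is read as OD600 after 10 h at 37 °C in triplicate biological replicates.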
# [2] = test system: E. coli TESEC Mtb Alr; details: compound 0.1 mM
# Description: as §1
# [3] = test system: E. coli TESEC Mtb Asd; details: compound 0.1 mM
# Description: (§2)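 TESEC E. coli strains in which the native enzyme is deleted and replaced by arabinose-inducible Mtb Asd, DapB, CysH or TrpD, each grown in its selective medium. Strains were screened against the Prestwick library at 0.1 mM and 1% DMSO in 384-well format at low and high arabinose induction. Growth is read as OD600 after 10 h in triplicate.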
# [4] = test system: E. coli TESEC Mtb DapB; details: compound 0.1 mM
# Description: as §2
# [5] = test system: E. coli TESEC Mtb Alr; details: compound 0.1 mM; remark: listed apart in the source
# Description: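 TESEC Mtb Alr E. coli (ΔaraC ΔtolC ΔentC Δalr ΔdadX, arabinose-inducible Mtb Alr) or the Alr+ wild-type control strain, grown in defined M9-fructose medium without D-alanine in 96-well plates with Prestwick library compounds at 0.1 mM and 1% DMSO. Low Alr induction is 0.1 µM arabinose and high induction is 10 mM arabinose.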
# [6] = arabinose 1000 nM, raw OD600 reference: median of DMSO wells 0.294, cell-free background 0.041
# [7] = arabinose 10000 nM, raw OD600 reference: median of DMSO wells 0.264, cell-free background 0.041
# [8] = arabinose 100000 nM, raw OD600 reference: median of DMSO wells 0.201, cell-free background 0.041
# [9] = arabinose 1000000 nM, raw OD600 reference: median of DMSO wells 0.193, cell-free background 0.041
# [10] = arabinose 10000000 nM, raw OD600 reference: median of DMSO wells 0.146, cell-free background 0.041
# [11] = arabinose induction (level): High, raw OD600 reference: median of DMSO wells 0.331, cell-free background 0.041
# [12] = arabinose induction (level): Low, raw OD600 reference: median of DMSO wells 0.417, cell-free background 0.041
# [13] = arabinose induction (level): High, raw OD600 reference: median of DMSO wells […], cell-free background 0.041
# [14] = arabinose induction (level): Low, raw OD600 reference: median of DMSO wells 0.227, cell-free background 0.041
# [15] = arabinose 100 nM, raw OD600 reference: median of DMSO wells 0.413, cell-free background 0.052
# [16] = arabinose 10000000 nM, raw OD600 reference: median of DMSO wells […], cell-free background 0.052
SMILES,growth [1],"growth [2, 6]","growth [2, 7]","growth [2, 8]","growth [2, 9]","growth [2, 10]","growth [3, 11]","growth [3, 12]","growth [4, 13]","growth [4, 14]","growth [5, 15]","growth [5, 16]"
c1ccc2c(c1)OCC(C1=NCCN1)O2 (centres undefined) [Idazoxan hydrochloride],0.23 ± 0.013,0.281 ± 0.02,0.27 ± 0.0069,0.188 ± 0.0024,0.192 ± 0.0045,0.141 ± 0.0099,0.373 ± 0.039,0.379 ± 0.019,0.183 ± 0.017,0.228 ± 0.021,0.401 ± 0.014,0.315 ± 0.0098
CN(C)C(=O)Oc1ccc[n+](C)c1 [Pyridostigmine iodide],0.248 ± 0.011,0.305 ± 0.0085,0.25 ± 0.0086,0.253 ± 0.012,0.181 ± 0.0086,0.138 ± 0.0049,0.335 ± 0.049,0.434 ± 0.076,0.195 ± 0.017,0.221 ± 0.0064,0.404 ± 0.017,0.355 ± 0.0089
COc1ccc(CN2CCNCC2)c(OC)c1OC [Trimetazidine dihydrochloride],0.228 ± 0.0052,0.3105 ± 0.0026,0.268 ± 0.0047,0.23 ± 0.024,0.172 ± 0.0071,0.162 ± 0.0046,0.301 ± 0.068,0.307 ± 0.11,0.197 ± 0.0097,0.242 ± 0.028,0.409 ± 0.014,0.33 ± 0.019
CN1CCN(C(=O)OC2c3nccnc3C(=O)N2c2ccc(Cl)cn2)CC1 (centres undefined) [Zopiclone],0.222 ± 0.0047,0.284 ± 0.0071,0.246 ± 0.0053,0.183 ± 0.011,0.18 ± 0.0087,0.138 ± 0.0054,0.291 ± 0.062,0.358 ± 0.056,0.194 ± 0.0097,0.224 ± 0.04,0.417 ± 0.009,0.357 ± 0.01
O=P1(N(CCCl)CCCl)NCCCO1 (centres undefined) [Cyclophosphamide],0.2382 ± 0.0022,0.271 ± 0.011,0.276 ± 0.0047,0.18 ± 0.021,0.204 ± 0.022,0.137 ± 0.0039,0.341 ± 0.066,0.446 ± 0.014,0.205 ± 0.019,0.216 ± 0.029,0.4139 ± 0.003,0.314 ± 0.012
CC(C)(N)Cc1ccccc1 [Phentermine hydrochloride],0.232 ± 0.0076,0.288 ± 0.017,0.273 ± 0.0063,0.199 ± 0.033,0.193 ± 0.0084,0.138 ± 0.0031,0.318 ± 0.043,0.297 ± 0.017,0.206 ± 0.021,0.233 ± 0.014,0.413 ± 0.014,0.36 ± 0.0095
CCN(CC)C(C)C(=O)c1ccccc1 (centres undefined) [Amfepramone hydrochloride],0.25 ± 0.0034,0.259 ± 0.051,0.261 ± 0.014,0.179 ± 0.027,0.187 ± 0.0038,0.141 ± 0.0089,0.256 ± 0.064,0.447 ± 0.047,0.202 ± 0.018,0.218 ± 0.021,0.411 ± 0.0098,0.325 ± 0.016
"CNCC(O)c1ccc(O)cc1 (racemic) [(+,-)-Synephrine]",0.239 ± 0.0073,0.2963 ± 0.00035,0.267 ± 0.01,0.175 ± 0.012,0.198 ± 0.012,0.141 ± 0.0004,0.222 ± 0.018,0.322 ± 0.076,0.227 ± 0.021,0.232 ± 0.042,0.4195 ± 0.0029,0.325 ± 0.027
CC[C@@H](C(N)=O)N1CCCC1=O [Levetiracetam],0.247 ± 0.0084,0.304 ± 0.018,0.264 ± 0.0095,0.205 ± 0.0055,0.183 ± 0.0062,0.168 ± 0.0049,0.256 ± 0.074,0.313 ± 0.057,0.188 ± 0.0023,0.229 ± 0.023,0.409 ± 0.0085,0.364 ± 0.028
"NCC(O)c1ccc(O)cc1 (racemic) [(+,-)-Octopamine hydrochloride]",0.258 ± 0.0024,0.325 ± 0.02,0.268 ± 0.011,0.194 ± 0.012,0.179 ± 0.0096,0.162 ± 0.0021,0.483 ± 0.015,0.45 ± 0.018,0.203 ± 0.0088,0.271 ± 0.022,0.408 ± 0.015,0.337 ± 0.014
CC(C)C[C@H](CN)CC(=O)O [Pregabalin],0.239 ± 0.015,0.291 ± 0.0063,0.273 ± 0.013,0.178 ± 0.022,0.223 ± 0.015,0.134 ± 0.0081,0.28 ± 0.062,0.406 ± 0.038,0.201 ± 0.0072,0.231 ± 0.07,0.41 ± 0.01,0.306 ± 0.013
C[N+]1(C)CCCC(OC(=O)C(O)(c2ccccc2)c2ccccc2)C1 (centres undefined) [Mepenzolate bromide],0.235 ± 0.006,0.307 ± 0.016,0.258 ± 0.0015,0.203 ± 0.022,0.179 ± 0.0065,0.137 ± 0.0056,0.307 ± 0.038,0.461 ± 0.02,0.188 ± 0.0063,0.226 ± 0.009,0.405 ± 0.0053,0.345 ± 0.014
COc1cc([C@@H]2c3cc4c(cc3[C@H](O)[C@H]3COC(=O)[C@H]23)OCO4)cc(OC)c1OC [Podophyllotoxin],0.222 ± 0.0075,0.298 ± 0.016,0.271 ± 0.0092,0.168 ± 0.012,0.163 ± 0.0082,0.1495 ± 0.0008,0.443 ± 0.027,0.46 ± 0.053,0.212 ± 0.012,0.261 ± 0.027,0.403 ± 0.015,0.298 ± 0.0059
C[C@]12CC[C@H](O)C[C@H]1CC[C@@H]1[C@@H]2CC[C@]2(C)[C@@H](C3=CC(=O)OC3)CC[C@]12O [Digitoxigenin],0.147 ± 0.0028,0.197 ± 0.0049,0.251 ± 0.0094,0.117 ± 0.0044,0.0923 ± 0.0033,0.126 ± 0.0021,0.154 ± 0.0042,0.289 ± 0.096,0.165 ± 0.0087,0.171 ± 0.003,0.41 ± 0.0093,0.227 ± 0.01
C[C@]12CCC(=O)C(O)=C1CC[C@@H]1[C@@H]2CC[C@]2(C)C(=O)CC[C@@H]12 [Formestane],0.115 ± 0.0066,0.182 ± 0.011,0.228 ± 0.014,0.1 ± 0.0018,0.0848 ± 0.0012,0.1103 ± 0.00057,0.13 ± 0.017,0.25 ± 0.052,0.156 ± 0.01,0.159 ± 0.0083,0.373 ± 0.025,0.133 ± 0.017
CC[C@@H](CO)NC(=O)[C@@H]1C=C2c3cccc4[nH]cc(c34)C[C@H]2N(C)C1 [Methylergometrine maleate],0.227 ± 0.0031,0.262 ± 0.0081,0.207 ± 0.0073,0.279 ± 0.0098,0.119 ± 0.0017,0.178 ± 0.0023,0.228 ± 0.051,0.267 ± 0.069,0.129 ± 0.028,0.156 ± 0.057,0.4 ± 0.0081,0.359 ± 0.0099
CCC(COC(=O)c1cc(OC)c(OC)c(OC)c1)(c1ccccc1)N(C)C (centres undefined) [Trimebutine],0.13 ± 0.0031,0.142 ± 0.012,0.151 ± 0.011,0.116 ± 0.0031,0.0716 ± 0.0024,0.101 ± 0.015,0.205 ± 0.033,0.245 ± 0.085,0.1665 ± 0.0014,0.191 ± 0.028,0.403 ± 0.0063,0.119 ± 0.0083
